High-throughput results from PubChem BioAssay.
ERa SRC1 pot – enhancers of ERα–SRC-1 coactivator binding, primary screen, biochemical, TR-FRET, ERα LBD, low estradiol | Estrogen receptor (Homo sapiens), P03372 | TR-FRET ERalpha-LBD/SRC-Cy5 coactivator binding, 2 h; 100 = basal binding, no effect | coactivator binding (% of control), % at 25.6 µM | actives 1.3% (n = 86,000) | AID 639, 2007; in the data active = activity above about 200%;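 also: binding measured in presence of low estradiol as agonist stimulus; 0% = peptide alone without receptor and 100% = receptor with peptide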
FAK inh – FAK kinase inhibitors, primary screen, biochemical; biochemical FAK kinase activity assay; Focal adhesion kinase 1 (Homo sapiens), Q05397; actives 0.84% (n = 97,000); inhibition, %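 (tested at 7 µM)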; AID 727, 2007; in the data active = inhibition above about 19%;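 also: 0% = DMSO and 100% = reference compound high control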
Target sequence (Q05397 whole entry, looked up): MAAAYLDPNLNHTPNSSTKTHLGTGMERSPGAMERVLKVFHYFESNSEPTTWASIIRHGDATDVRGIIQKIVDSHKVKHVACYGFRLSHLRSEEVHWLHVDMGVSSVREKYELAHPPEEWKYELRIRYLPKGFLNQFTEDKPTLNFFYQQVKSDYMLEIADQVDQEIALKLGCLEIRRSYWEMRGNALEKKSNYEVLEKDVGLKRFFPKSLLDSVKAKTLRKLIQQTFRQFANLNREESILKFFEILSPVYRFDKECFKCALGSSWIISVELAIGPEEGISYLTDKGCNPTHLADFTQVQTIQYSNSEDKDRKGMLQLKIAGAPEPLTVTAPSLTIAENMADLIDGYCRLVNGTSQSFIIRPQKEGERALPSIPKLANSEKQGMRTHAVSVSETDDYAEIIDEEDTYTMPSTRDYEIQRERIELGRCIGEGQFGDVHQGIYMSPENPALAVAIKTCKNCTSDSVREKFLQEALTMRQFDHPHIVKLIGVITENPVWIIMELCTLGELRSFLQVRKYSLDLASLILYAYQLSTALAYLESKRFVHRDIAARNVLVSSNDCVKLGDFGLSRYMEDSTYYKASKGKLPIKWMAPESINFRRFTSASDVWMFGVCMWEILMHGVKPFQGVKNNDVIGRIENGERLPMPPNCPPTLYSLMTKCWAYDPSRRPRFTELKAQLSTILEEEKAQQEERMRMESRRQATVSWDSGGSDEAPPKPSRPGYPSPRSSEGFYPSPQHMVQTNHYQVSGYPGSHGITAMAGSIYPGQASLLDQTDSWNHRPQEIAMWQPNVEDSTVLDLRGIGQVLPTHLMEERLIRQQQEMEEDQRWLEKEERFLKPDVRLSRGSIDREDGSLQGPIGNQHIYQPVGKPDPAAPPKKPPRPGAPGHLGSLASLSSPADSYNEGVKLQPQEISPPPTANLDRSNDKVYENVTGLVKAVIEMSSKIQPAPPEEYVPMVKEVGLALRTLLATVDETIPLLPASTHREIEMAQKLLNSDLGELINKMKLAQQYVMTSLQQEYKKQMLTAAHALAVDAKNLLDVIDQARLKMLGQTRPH
Mac1 fbg inh – inhibitors of CD11b/CD18 adhesion to fibrinogen, primary screen, K562 cells, luminescence; Integrin beta-2 (Homo sapiens) + Integrin alpha-M (Homo sapiens), P05107+P11215; ATPlite luminescence; Mn2+ added to activate the integrin; inhibition, % at 10 µM; actives 0.54% (n = 93,000);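 active = primary inhibition of 50% or more at 10 µM, then 40% or more on retest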
ERb SRC1 inh – inhibitors of ERβ-SRC1 coactivator interaction, primary screen, biochemical, TR-FRET, ERβ LBD, SRC-1 peptide. TR-FRET ER-beta LBD / SRC1-Cy5 peptide binding; receptor agonist-loaded with 1 µM estradiol. inhibition, % at 25.6 µM. AID 633, 2007. actives 1.3% (n = 86,000). Estrogen receptor beta (Homo sapiens), Q92731;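 active = compounds whose percent inhibition of the receptor-coactivator binding signal exceeds about 50% in the single-dose screen, limit read from the data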;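 also: 0% = receptor plus peptide wells without compound and 100% = peptide-only wells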
ERa coact inh – ERα–SRC-1 coactivator interaction inhibitors, primary screen, biochemical, TR-FRET, ERα LBD, estradiol-bound | Estrogen receptor (Homo sapiens), P03372 | actives 1.7% (n = 86,000) | TR-FRET ER-alpha LBD / SRC-1 peptide | inhibition, % at 25.6 µM; in the data active = inhibition above about 50%;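 also: 0% = receptor plus peptide control and 100% = peptide only without receptor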
CD11b adhes enh – enhancers of CD11b/CD18 adhesion to fibrinogen, primary screen, K562 cells, luminescence; ATPlite luminescence; activation, % at 10 µM; actives 0.07% (n = 93,000); AID 1499, 2009;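 active = 10 µM primary screen giving 50% or more activity, confirmed by 40% or more on retest at that dose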
* hit, by the source's call; x = no result shown; + = active, no number; [ ] = another dose, or the depositor's remark. A selection: hits, their analogues and other compounds. The true share with any hit is near 3.5%.

SMILES | ERa SRC1 pot | FAK inh | Mac1 fbg inh | ERb SRC1 inh | ERa coact inh | CD11b adhes enh
CCCCCSc1nnc2c(n1)OC(C)N(C(C)=O)c1ccccc1-2 (stereo not given) | 130 | 0 | 3 | 14 | 6 | -4
CC1(C)Cc2c(sc3c2c2ncnn2c2nnc(SCC(=O)NCc4ccco4)n32)CO1 | 116 | 1 | -12 | 74*[fluorescence artefact?] | -2 | 2
Cc1ccc(C(C(=O)NC(C)(C)C)N(Cc2cccs2)C(=O)c2csnn2)cc1 (stereo not given) | 114 | -4 | x | -4 | 60* | x
CN(C)/C=C1\N=C(c2ccc3c(c2)OCO3)OC1=O | 120 | 4 | x | 17 | 5 | x
CCCCN=CC1=C(O)C(C(=O)OC)C(C)(C)CC1=O (stereo not given) | 106 | 2 | -3 | -4 | -3 | 4
O=C(CCn1c(=S)[nH]c2cc3c(cc2c1=O)OCO3)N1CCN(C2CCCCC2)CC1 | 114 | -3 | x | 3 | 0 | x
COCC(C)n1c(-c2ccc3c(c2)NC(=O)CO3)csc1=Nc1ccc(OC(F)F)cc1 (stereo not given) | 90 | 2 | 96* | -5 | -8 | -10
Cn1c(NCc2ccco2)nc2c1c(=O)n(Cc1ccc(Cl)cc1Cl)c(=O)n2C | 100 | 0 | 7 | 11 | 10 | 1
Cc1cccc(OCCn2c(NC(=O)c3ccco3)nc3ccccc32)c1 | 132 | 4 | 5 | 4 | 3 | 7
C=CCNc1ncnc2c1[nH]c1ccc(C)cc12 | 119 | 25* | 33 | 6 | -3 | -4
CCOc1cc(C2C(C#N)=C(N)OC3CCCC(=O)C32)ccc1OCCN1CCOCC1 (stereo not given) | 99 | 2 | -5 | 6 | 7 | -5
Cc1oc(C(=O)O)cc1COc1cccc2cccnc12 | 99 | 0 | -3 | 59*[fluorescence artefact?] | 20 | 0
S=c1[nH]nc(-c2cc3c(s2)-c2ccccc2CC3)o1 | x | -3 | 64* | x | x | -7
O=C(CSc1nc2ccccc2[nH]1)Nc1ccc2c(c1)OCCO2 | 100 | 2 | -4 | 1 | -5 | 5
COc1cc(NC(=O)COc2ccc(-n3cnnn3)cc2)c(OC)cc1Cl | 44 | 5 | -7 | 67*[fluorescence artefact?] | 77* | 78
CCC(C)NC(=O)CSc1nc2ccsc2c(=O)n1-c1ccc(OC)cc1 (stereo not given) | 98 | 0 | -1 | 8 | -1 | 2
COc1ccc(C(=O)CSc2nnc(-c3cc4ccccc4cc3O)n2Cc2ccco2)cc1 | 107 | 5 | 10 | -2 | -16 | -2
O=C(NCc1ccco1)c1nn2c(C(F)(F)F)cc(-c3cccs3)nc2c1Br | 157 | 9 | 1 | 44 | 59* | 2
O=C(Nc1nc2ccccc2s1)c1cc(-c2ccco2)nc2ccccc12 | x | x | 12 | x | x | -1
O=C(Nc1ccc2c(c1)OCO2)c1cc2ncc(Br)cn2n1 | 71 | 6 | -24 | 67*[fluorescence artefact?] | 77*[fluorescence artefact?] | 115
COc1ccc(N2C(=O)C3C4C=CC(C4)C3C2=O)c(OC)c1 (stereo not given) | 121 | 0 | 21 | 23 | 16 | -1
CC(=O)C1=C(O)C=C(c2ccco2)CC1c1ccco1 (stereo not given) | 86 | 6 | x | 50*[fluorescence artefact?] | 17 | x
c1ccc2c(c1)oc1c(Nc3ccc4c(c3)OCO4)ncnc12 | 75 | 3 | 16 | 43 | 43 | 0
O=S(=O)(NCc1cccnc1)c1ccc(Cl)s1 | 103 | -7 | x | -14 | -3 | x
COc1ccccc1OCc1nnc(SCC(=O)c2cc(Cl)ccc2OC)o1 | 322*[fluorescence artefact?] | 0 | -5 | -3 | 1 | -1
SMILES | ERa SRC1 pot | FAK inh | Mac1 fbg inh | ERb SRC1 inh | ERa coact inh | CD11b adhes enh
Cc1cc2c(c(=O)n1Cc1ccccn1)C(c1ccc3c(c1)OCO3)C(C#N)=C(N)O2 (stereo not given) | 112 | x | -13 | 9 | 3 | -10
O=C1c2ccc(-c3nc4ccccc4o3)cc2C(=O)N1Cc1cccnc1 | 370* | -1 | x | -15 | -2 | x
CCc1c(C)sc(NC(=O)CC#N)c1C#N | 40 | 7 | 19 | 64*[fluorescence artefact?] | 77*[fluorescence artefact?] | 31
O=C(O)CC(CC(=O)Nc1nncs1)c1ccccc1 (stereo not given) | 137 | 0 | 14 | -9 | -5 | 5
COc1ccc(NC(=O)c2cc3c(s2)CCC3)cc1S(=O)(=O)N1CCOCC1 | x | 5 | 8 | x | x | 25
O=C(CSc1nc2ccccc2o1)Nc1nc2ccccc2s1 | 134 | -6 | 9 | 4 | 1 | 83*
CCOCCn1cnc2sc(C(=O)Nc3nc(C)c(C(=O)OCC)s3)c(C)c2c1=O | x | 1 | 6 | x | x | -2
O=C(Nc1cnn(C23CC4CC(CC(C4)C2)C3)c1)c1cnn2c(C(F)(F)F)cc(-c3ccco3)nc12 | 173 | -6 | 10 | 60* | 81* | 17
COC(=O)c1ccc(Cn2nnc3c(sc4nc(N5CCOCC5)c5c(c43)CCCC5)c2=O)o1 | 106 | -1 | x | -2 | -5 | x
CC(C)C(=O)Nc1ccc(C(=O)NNC(=O)NC2CCCCC2)cc1 | x | 3 | -2 | x | x | -1
O=C(Nc1ccc2c(c1)nc1n2CCSC1)c1ccco1 | 123 | 3 | 3 | 61*[fluorescence artefact?] | 80* | 12
C=CCc1cccc(/C=N/c2ncccc2O)c1O | 63 | -1 | -5 | 58*[fluorescence artefact?] | 22 | 1
CSc1nncn1/N=C/c1ccccc1F | 97 | 0 | -20 | 4 | 4 | -2
Clc1ccc(-c2nnc(CCc3ccccc3)o2)c(Cl)c1 | x | 0 | x | x | x | x
CN(CCNC(=O)C1CCN(S(=O)(=O)N2CCOCC2)CC1)CCc1ccccc1 | 108 | 1 | 0 | -5 | -6 | -1
Cc1ccc(-c2cc(C(=O)NCCCn3ccnc3)c3cc(Br)ccc3n2)o1 | 69 | 6 | 7 | 49 | 88*[fluorescence artefact?] | 2
CC1CCN(C(=O)CSc2nncn2C)CC1 | 94 | -1 | -10 | -3 | 7 | -5
c1csc(CCNc2ncnc3sc4c(c23)CCC4)c1 | 86 | x | 86* | -2 | -1 | -6
COc1ccc(/C=C/C(O)=C2/C(=O)N(C)C3(C)CC2c2ccccc2O3)cc1 (stereo not given) | 95 | -5 | 10 | 27 | 63* | 4
CCCCN(CCCC)S(=O)(=O)c1ccc(NC(=O)Cc2cccs2)cc1 | 62 | 4 | 73 | 67* | 67*[fluorescence artefact?] | 2
COc1ccc(-c2nc(-c3ccccc3)[nH]c(=O)c2C#N)cc1 | x | -2 | -7 | x | x | -2
